Results filed as inconclusive are left out. Active and inactive are the calls of the source. The calls were made as follows: active = hit-call score of the fitted dose curve at least 0.9, where 1 is the maximum; inconclusive = response in the unintended direction; inactive = score below 0.9.
read-out: ABC Transporter (ABCB1), ABCB1 (gene 5243); experiment: CLD_ABCB1_24hr: CellzDirect (CLD) Gene Expression Assay for ABC Transporter (ABCB1) at 24 hours (AID 2283684);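 as to AC50: potency for increase in ABCB1 mRNA relative to DMSO vehicle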
Protocol: CLD_24hr is a cell-based, multiplexed-readout assay that uses hepatocyte, a human liver primary cell, with measurements taken at 24 hours after chemical dosing in a 96-well plate.CLD_ABCB1_24hr is one of 16 assay component(s) measured or calculated from the CLD_24hr assay. It is designed to make measurements of mRNA induction, a form of inducible reporter, as detected with chemiluminescence signals by Quantitative Nuclease Protection Assay (qNPA) technology.Data from the assay component CLD_ABCB1_24hr was analyzed at the endpoint, CLD_ABCB1_24hr, in the positive analysis fitting direction relative to DMSO as the negative control and baseline of activity. Using a type of inducible reporter, gain-of-signal activity can be used to understand changes in the reporter gene as they relate to the gene ABCB1. Furthermore, this assay endpoint can be referred to as a primary readout. To generalize the intended target to other relatable targets, this assay endpoint is annotated to the transporter intended target family, where subfamily is ABC transporter.
Human hepatocyte cultures were treated daily for two consecutive days with fresh dosing solutions containing appropriate concentrations of the 320 ToxCast chemicals (chemical identities were blinded to CellzDirect and other ToxCast collaborators), vehicle control (0.2% DMSO), and positive control inducers as summarized in Table 1. Due to the large number of treatment groups and chemicals examined, the ToxCast chemicals were divided into two groups (spanning two independent cultures of hepatocytes from separate donor preparations (Hu778: ToxCast plates 1 and 2; Hu776: ToxCast plates 3 and 4). Each preparation of human hepatocyte cultures was treated with respective vehicle control, medium only control, set of six positive controls/reference chemicals for the five hepatic receptor pathways, and a subset of eight of the ToxCast chemicals (indoxacarb, pyrithiobac-sodium, norflurazon, cyhalofop-butyl, methomyl, thiram, acetochlor, and propiconazole). These replicate data, coupled with internal replicates designed within the blinded ToxCast chemical library, provided additional data to evaluate interindividual differences between hepatocyte preparations and their potential impact on chemical profiles.Cell morphology and integrity were evaluated using phase-contrast microscopy as an indicator of hepatocyte cell health (Tyson & Green, 1987). Cultures for each treatment group (i.e., media, vehicle [0.2% DMSO], positive control inducers [multiple concentrations], and the ToxCast chemicals [multiple concentrations]) were observed and cell morphology was assessed relative to vehicle control cultures at each harvest time point (0, 6, 24, or 48 h). […] Images were evaluated at the conclusion of the study to assess changes in cell integrity and account for the effects of chemical exposure on uncharacteristic changes in concentration-dependent gene expression profiles. The results from these determinations of apparent cytotoxicity were annotated (yes/no) alongside the corresponding qNPA data for reference.At the conclusion of each treatment period, hepatocyte cultures (96-well) were washed with 1 volume of HBSS, lysed by addition of 25 ul ArrayPlate lysis buffer (HTG, Tucson, AZ), and 70 ul/well of Denaturation Oil, denatured by incubation at 95C for 10 min, and frozen at approximately -70C until analysis by nuclease protection assay (qNPA) (Roberts et al., 2007). For qNPA analysis, cell lysates were thawed at 50C for approximately 30 min, qNPA probes were added, and samples were incubated at 95C for 10 min to begin the detection process by denaturing the target RNA, dissociating the duplexes and secondary structure hybridization. At the conclusion of the hybridization period, S1 nuclease reagent was added to each sample to digest all nonprotected nucleotides at 50C for 60-90 min. […]

SMILES	outcome	AC50
COCC(=O)N(c1c(C)cccc1C)C(C)C(=O)OC (stereo not given)	inactive	–
CC(C)(C)C(=O)C(Oc1ccc(Cl)cc1)n1cncn1 (stereo not given)	inactive	–
CC(C)N1C(=O)c2ccccc2NS1(=O)=O	inactive	–
COC(=O)N(C(=O)N1CO[C@@]2(C(=O)OC)Cc3cc(Cl)ccc3C2=N1)c1ccc(OC(F)(F)F)cc1	inactive	–
CCCCC(C#N)(Cn1cncn1)c1ccc(Cl)cc1 (stereo not given)	inactive	–
COc1cc(OC)nc(NC(=O)NS(=O)(=O)c2ncccc2OCC(F)(F)F)n1	inactive	–
CCCN(CC)CC1COC2(CCC(C(C)(C)C)CC2)O1 (stereo not given)	inactive	–
CCCC(=NOCC)C1=C(O)CC(CC(C)SCC)CC1=O (stereo not given)	inactive	–
CCSC(=O)N1CCCCCC1	inactive	–
Nc1c(Cl)c(Cl)nc(C(=O)O)c1Cl	inactive	–
CCNP(=S)(OC)O/C(C)=C/C(=O)OC(C)C (stereo not given)	inactive	–
Nc1cnn(-c2ccccc2)c(=O)c1Cl	inactive	–
CCNC(=O)NC(=O)C(C#N)=NOC	inactive	–
COP(=S)(OC)Oc1ccc([N+](=O)[O-])c(C)c1	inactive	–
CC(C)C1(C)N=C(c2ncccc2C(=O)O)NC1=O (stereo not given)	inactive	–
N#CN=C1SCCN1Cc1ccc(Cl)nc1	inactive	–
O=C(O)c1c(Cl)ccc2cc(Cl)cnc12	inactive	–
CC(C)Oc1cccc(NC(=O)c2ccccc2C(F)(F)F)c1	inactive	–
COc1ccc(-c2ccccc2)cc1NNC(=O)OC(C)C	inactive	–
CCOc1nc(C(Cl)(Cl)Cl)ns1	inactive	–

SMILES	outcome	AC50
Cc1ccc(N=CN(C)C=Nc2ccc(C)cc2C)c(C)c1	–	28.2 µM (active)
Clc1nc(Cl)nc(Nc2ccccc2Cl)n1	inactive	–
Clc1cccc(C(Cl)(Cl)Cl)n1	inactive	–
CS(=O)(=O)c1cc(C(F)(F)F)ccc1C(=O)c1cnoc1C1CC1	inactive	–
COc1cc(Cl)c(OC)cc1Cl	inactive	–
CN=C=S	inactive	–
COC(=O)c1c(C(F)F)nc(C(F)(F)F)c(C2=NCCS2)c1CC(C)C	inactive	–
Cc1cnc(C2=NC(C)(C(C)C)C(=O)N2)c(C(=O)O)c1 (stereo not given)	inactive	–
COP(=S)(OC)SCn1nnc2ccccc2c1=O	inactive	–
COC(=O)NS(=O)(=O)c1ccc(N)cc1	inactive	–
CSC(=O)c1c(C(F)F)nc(C(F)(F)F)c(C(=O)SC)c1CC(C)C	inactive	–
Cc1c(COC(=O)[C@@H]2[C@H](/C=C(\Cl)C(F)(F)F)C2(C)C)cccc1-c1ccccc1	–	29.9 µM (active)
C=C(C)CN(CC)c1c([N+](=O)[O-])cc(C(F)(F)F)cc1[N+](=O)[O-]	inactive	–
CO/N=C(/C1=NOCCO1)c1ccccc1Oc1ncnc(Oc2ccccc2Cl)c1F	inactive	–
CNC(=O)Oc1cccc2ccccc12	inactive	–
CS(=O)(=O)c1ccc(C(=O)C2C(=O)CCCC2=O)c([N+](=O)[O-])c1	inactive	–
N#Cc1c(Cl)cccc1Cl	inactive	–
CC1(C)CCC(=Cc2ccc(Cl)cc2)C1(O)Cn1cncn1 (stereo not given)	inactive	–
CCOc1nc(F)cc2nc(S(=O)(=O)Nc3c(Cl)cccc3Cl)nn12	inactive	–
O=C(Nc1ccccc1-c1ccc(Cl)cc1)c1cccnc1Cl	inactive	–
